From PubChem BioAssay come the findings set out here.

Activity calls are given as the source filed them.

For assay [1], the system named is wheat germ agglutinin (Triticum aestivum), Alexa647-labelled. The assay can be described thus: wheat germ agglutinin binders on compound microarrays, profiling panel, artefact control for SMM control-protein annotation, biochemical, small-molecule microarray, 635/667 nm fluorescence (AID 1140).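 Note: score merges 667 nm feature emission with signal to noise over triplicate slides.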 To be noted: WGA-A647 binding, 635 nm fluorescence, higher = more signal.

Assay [2] addresses Luciferin 4-monooxygenase (Photinus pyralis) (UniProt P08659). Briefly: firefly luciferase enzyme inhibitors, primary screen, biochemical, luminescence, purified enzyme, 2006 set (AID 1141).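 Note: cell-free assay with purified firefly luciferase at 100 ng per well in PBS; test concentration not given here.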 To be noted: SteadyGlo luminescence, 30 min, higher = more signal, called active from +8 up or from −8 down.
For assay [3], the system named is Wnt5a (protein binding on small-molecule microarray). The assay can be described thus: Wnt5a binders on small-molecule microarray, primary screen, biophysical, 635/667 nm fluorescence (AID 1142).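 Note: fluorescence read at 667 nm with signal to noise per printed feature.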 To be noted: 635 nm fluorescence, higher = more signal.
A short description of assay [4]: cell viability in Huh7 cells, primary screen, cytotoxicity control for HCV replication inhibitor project, CellTiter-Glo luminescence, basal, 48 h (AID 1143).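 Note: Huh7 hepatoma cells carrying a hepatitis C replication reporter with no stimulus; test concentration not given here.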 Conditions: Huh7 HCV replicon, higher = more signal, called active from +8 up or from −8 down. For orientation: Cellular ATP, detected with luciferase, serves as a proxy for viable cell number.
Assay [5] can be described thus: CREB reporter modulators without forskolin, primary screen, cell-based, PC12, CRE-LacZ reporter, unstimulated (AID 1145). Conditions: no forskolin, luminescence, 4.5 h, higher = more signal, called active from +8 up or from −8 down.
Assay [6] is described as follows: CREB reporter modulators under forskolin, primary screen, cell-based, PC12, CRE-LacZ reporter, forskolin-stimulated (AID 1146).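 Note: PC12 cells with 6xCRE LacZ reporter stimulated by forskolin 10 µM; beta-galactosidase reporter signal reflecting CREB driven transcription.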 Conditions: luminescence, 4.5 h, higher = more signal, called active from +8 up or from −8 down.
The target in assay [7] is Streptavidin (Streptomyces avidinii) (UniProt P22629). Briefly: streptavidin binders on small-molecule microarray, primary screen, artefact control for SMM compound annotation, biophysical, 635/667 nm fluorescence (AID 1147).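 Note: signal reflects streptavidin binding to arrayed compounds as a control protein.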 To be noted: streptavidin binding, higher = more signal.
Assay [8] in a line: small-molecule binders of probe aInhba, primary screen, biochemical, small-molecule microarray, 635/667 nm fluorescence (AID 1148).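 Note: score merges 667nm spot fluorescence with signal-to-noise for antibody binding to printed compounds.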 To be noted: higher = more signal.
In assay [9] the target is Torsin-1A (Homo sapiens) (UniProt O14656). Briefly: torsin A binders from cell lysate, primary screen, small-molecule microarray, wild-type, 635/667 nm (AID 1149). Conditions: COS7 hTOR1A-WT lysate, 635 nm fluorescence, higher = more signal.
For assay [10] the target is unchanged. The assay can be described thus: small-molecule binders of mutant TOR1A in lysate, primary screen, cell lysate, small-molecule microarray, COS7 lysate, 635/667 nm fluorescence (AID 1150).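 Note: score pools 667 nm emission and signal to noise measuring lysate protein binding.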 To be noted: COS7 hTOR1A mutant lysate, 635 nm fluorescence, higher = more signal.
Assay [11] concerns Sonic hedgehog protein (Shh). The assay can be described thus: small-molecule binders of Shh protein, primary screen, biochemical, small-molecule microarray, 635/667 nm fluorescence (AID 1151).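 Note: Shh protein binding to compounds spotted on small-molecule microarray slides; score combines spot fluorescence intensity with signal-to-noise across triplicate slides.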 To be noted: small-molecule microarray binding, 635 nm fluorescence; higher = more signal.
Assay [12] in a line: E. coli DRC41 culture turbidity changes, primary screen, E. coli filamentation inducer project, strain DRC41, OD650, 48 h (AID 1152).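 Note: E. coli MC1000 strain DRC41 lacking acrAB efflux pump and sulA.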 To be noted: E. coli DRC41 (acrAB sulA), higher = more signal, called active from +8 up or from −8 down.
The nature of assay [13]: small-molecule binders of probe aLefty1, primary screen, biochemical, small-molecule microarray, 635/667 nm fluorescence (AID 1153).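 Note: score merges spot fluorescence with signal-to-noise ratio from the scanned slide images.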 Conditions: higher = more signal.
A short description of assay [14]: PSAC antagonists in infected red cells, primary screen, cell-based, P. falciparum Indochina, OD700, 1 h (AID 1154). Conditions: P. falciparum Indochina infected RBC osmotic lysis, higher = more signal, called active from +8 up or from −8 down.
A short description of assay [15]: PSAC antagonists in infected red cells, primary screen, cell-based, P. falciparum Indochina, OD700, 2 h (AID 1155).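 Note: lysis reports solute entry through the parasite surface anion channel PSAC; channel blockers reduce lysis of infected cells.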 To be noted: P. falciparum Indochina infected erythrocytes, osmotic lysis OD700; higher = more signal, called active from +8 up or from −8 down.
Assay [16] is described as follows: osmotic lysis modulators in infected erythrocytes, primary screen, PSAC antagonist project, cell-based, P. falciparum Indochina, OD700, 3 h (AID 1156). Conditions: higher = more signal, called active from +8 up or from −8 down.
Assay [17] can be described thus: PSAC antagonists in infected red cells, primary screen, cell-based, P. falciparum Indochina, OD700, 18 h (AID 1157). To be noted: P. falciparum Indochina infected erythrocytes, osmotic lysis OD700, 18 h; higher = more signal, called active from +8 up or from −8 down.
Assay [18] in a line: modulators of S6 phosphorylation in cells, primary screen, cell-based, A549, cytoblot, luminescence, serum-stimulated (AID 1158).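 Note: serum-stimulated A549 lung adenocarcinoma cells; signal is phosphorylated S6 detected by cytoblot immunostaining with HRP secondary.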 Conditions: A549 phospho-S6 cytoblot, 5 h, higher = more signal.
Assay [19] has as its target NADPH oxidase 2 (Homo sapiens) (UniProt P04839). The assay can be described thus: NOX2-dependent H2O2 signal modulators, primary screen, NOX inhibitor project, cell-based, HEK293-NOX2, PMA-stimulated, Amplex Red fluorescence (AID 1159). Note: test concentration not given here. Conditions: 45 min, higher = more signal, called active from +8 up or from −8 down.
The target in assay [20] is NADPH oxidase 4 (Homo sapiens) (UniProt Q9NPH5). The assay can be described thus: NOX4-dependent H2O2 signal modulators, primary screen, NOX inhibitor project, cell-based, HEK293-NOX4, tetracycline-induced, Amplex Red fluorescence (AID 1160). To be noted: 45 min, higher = more signal, called active from +8 up or from −8 down.
NADPH oxidase 4 (Homo sapiens), sequence (Q9NPH5 whole entry, looked up): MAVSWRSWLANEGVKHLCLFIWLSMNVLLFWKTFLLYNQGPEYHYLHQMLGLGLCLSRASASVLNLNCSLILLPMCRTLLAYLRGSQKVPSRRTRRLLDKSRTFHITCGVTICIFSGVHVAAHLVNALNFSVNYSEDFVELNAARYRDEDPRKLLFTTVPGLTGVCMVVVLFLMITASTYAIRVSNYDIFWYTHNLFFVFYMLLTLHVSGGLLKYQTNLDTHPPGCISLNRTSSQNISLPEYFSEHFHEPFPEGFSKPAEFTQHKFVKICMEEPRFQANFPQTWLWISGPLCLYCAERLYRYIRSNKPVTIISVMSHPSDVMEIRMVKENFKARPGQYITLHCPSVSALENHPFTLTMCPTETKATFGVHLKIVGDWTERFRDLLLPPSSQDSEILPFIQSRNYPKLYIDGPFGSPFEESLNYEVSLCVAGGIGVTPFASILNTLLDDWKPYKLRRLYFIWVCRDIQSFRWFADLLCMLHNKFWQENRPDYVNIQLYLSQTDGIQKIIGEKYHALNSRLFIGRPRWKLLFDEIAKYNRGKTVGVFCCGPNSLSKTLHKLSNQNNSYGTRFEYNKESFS

Luciferin 4-monooxygenase (Photinus pyralis), sequence (P08659 whole entry, looked up): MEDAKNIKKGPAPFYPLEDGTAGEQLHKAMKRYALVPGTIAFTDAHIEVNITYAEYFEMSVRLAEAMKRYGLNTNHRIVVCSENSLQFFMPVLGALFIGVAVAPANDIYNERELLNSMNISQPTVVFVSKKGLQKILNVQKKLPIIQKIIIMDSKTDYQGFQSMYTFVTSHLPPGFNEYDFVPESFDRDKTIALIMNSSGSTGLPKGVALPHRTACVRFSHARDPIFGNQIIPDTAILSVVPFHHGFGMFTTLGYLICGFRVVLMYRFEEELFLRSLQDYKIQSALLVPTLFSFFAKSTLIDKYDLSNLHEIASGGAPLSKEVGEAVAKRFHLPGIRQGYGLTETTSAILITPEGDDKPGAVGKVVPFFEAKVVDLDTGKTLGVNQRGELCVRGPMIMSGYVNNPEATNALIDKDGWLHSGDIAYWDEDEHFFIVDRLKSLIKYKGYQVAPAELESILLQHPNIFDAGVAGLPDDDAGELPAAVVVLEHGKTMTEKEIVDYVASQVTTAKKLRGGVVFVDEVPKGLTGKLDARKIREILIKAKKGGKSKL
Streptavidin (Streptomyces avidinii), sequence (P22629 whole entry, looked up): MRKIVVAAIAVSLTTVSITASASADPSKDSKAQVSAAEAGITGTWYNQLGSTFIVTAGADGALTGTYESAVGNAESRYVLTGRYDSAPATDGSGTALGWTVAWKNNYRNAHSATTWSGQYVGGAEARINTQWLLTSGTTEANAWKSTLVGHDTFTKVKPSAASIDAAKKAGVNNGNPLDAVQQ
NADPH oxidase 2 (Homo sapiens), sequence (P04839 whole entry, looked up): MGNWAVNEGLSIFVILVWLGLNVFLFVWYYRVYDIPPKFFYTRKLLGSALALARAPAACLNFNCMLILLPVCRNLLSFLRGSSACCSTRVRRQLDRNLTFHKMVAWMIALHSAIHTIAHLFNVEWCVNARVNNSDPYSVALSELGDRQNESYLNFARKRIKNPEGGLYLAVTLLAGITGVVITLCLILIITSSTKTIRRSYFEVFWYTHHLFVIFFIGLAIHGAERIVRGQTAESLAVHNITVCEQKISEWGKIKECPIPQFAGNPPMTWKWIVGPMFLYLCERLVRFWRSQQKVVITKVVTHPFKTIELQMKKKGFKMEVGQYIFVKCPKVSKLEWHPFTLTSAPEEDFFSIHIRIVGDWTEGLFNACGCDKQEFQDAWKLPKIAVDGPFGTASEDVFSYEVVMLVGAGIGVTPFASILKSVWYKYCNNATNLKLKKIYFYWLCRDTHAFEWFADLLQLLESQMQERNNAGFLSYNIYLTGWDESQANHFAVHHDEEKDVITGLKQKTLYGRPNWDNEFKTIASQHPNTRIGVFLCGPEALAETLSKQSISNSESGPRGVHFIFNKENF
Torsin-1A (Homo sapiens), sequence (O14656 whole entry, looked up): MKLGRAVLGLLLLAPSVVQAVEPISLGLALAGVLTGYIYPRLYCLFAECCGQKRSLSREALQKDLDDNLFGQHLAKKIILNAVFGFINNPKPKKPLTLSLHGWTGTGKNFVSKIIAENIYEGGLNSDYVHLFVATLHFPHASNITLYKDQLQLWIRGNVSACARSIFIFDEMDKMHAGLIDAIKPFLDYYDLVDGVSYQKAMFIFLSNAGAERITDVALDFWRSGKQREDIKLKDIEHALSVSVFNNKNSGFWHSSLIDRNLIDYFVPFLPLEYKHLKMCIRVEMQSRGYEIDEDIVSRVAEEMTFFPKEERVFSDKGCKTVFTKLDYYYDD

Consider `C=CCOC(=O)[C@H]1[C@@H]2C(=O)O[C@@H](c3ccccc3)[C@@H](c3ccccc3)N2[C@@H](c2ccc(OCCOC(=O)[C@H]3C[C@H]4C(=O)N5CCC[C@H]5C(=O)N4[C@H]3c3cccc(OCCO)c3)cc2)[C@]12C(=O)Nc1ccccc12`, for which the composite z-score in [1] is 0.828; in [3], 0.135; in assay [7], -0.0186; in [8], -0.0849; in the assay with Torsin-1A (Homo sapiens) [9] it was 0.292; with Torsin-1A (Homo sapiens) [10], 1.54. Also, the composite z-score in [11] was 1.18; in assay [13], -0.106. In addition, the z-score in assay [2] was -1.23 (inactive); in [4], -2.03 (inactive); in assay [5], 1.22 (inactive); in [6], -0.378 (inactive); in [12] it was 1.18 (inactive); in assay [14], 5.04 (inactive). Moreover, the z-score was 1.7 (inactive) in assay [15]; -0.158 (inactive) in [16]; 0.741 (inactive) in assay [17]; -0.0338 in assay [18]; 2.26 (inactive) in assay [19]; 1.57 (inactive) in assay [20].
With `COCCOC(=O)N1C(=O)[C@@]2(c3cc(C#CC4(O)CCCCCC4)ccc31)[C@H](C(=O)NC[C@H](O)c1ccccc1)[C@H]1C(=O)O[C@H](c3ccccc3)[C@H](c3ccccc3)N1[C@@H]2c1ccccc1OCCO`, the composite z-score in [1] was determined as 0.791; in [3], 0.393; in assay [7] it was 0.637; in [8], 0.0393; with Torsin-1A (Homo sapiens) [9], 0.821; in the assay with Torsin-1A (Homo sapiens) [10], 0.709. Also, the composite z-score came out at 1.9 in [11] and 0.223 in [13]. Besides, the z-score in assay [2] is -1.81 (inactive); in [4] it was -5.32 (inactive); in [5], -0.203 (inactive); in assay [6] it was -0.464 (inactive); in assay [12], 1.5 (inactive); in [14], 2.13 (inactive). For the same molecule, the z-score was 1.55 (inactive) in assay [15]; -0.535 (inactive) in [16]; 0.922 (inactive) in [17]; 0.632 in assay [18]; 1.82 (inactive) in [19]; -0.729 (inactive) in assay [20].
For `CC(=O)NCCCC[C@@H]1NC(=O)[C@@H]2C[C@H](C(=O)O)[C@H](c3cccc(OCCO)c3)N2C1=O`, the composite z-score in [1] is 0.795; in assay [3], 0.45; in assay [7], 0.397; in assay [8], -0.0403; with Torsin-1A (Homo sapiens) [9], 0.911; with Torsin-1A (Homo sapiens) [10], 0.903. Also, the composite z-score is 2.12 in [11] and -0.138 in [13]. Further, the z-score in assay [2] was -1.16 (inactive); in [4], -0.533 (inactive); in assay [5], 0.151 (inactive); in assay [6], -0.741 (inactive); in [12], 0.733 (inactive); in [14], 0.495 (inactive). The z-score in assay [15] was 0.373 (inactive); in assay [16] it was -1.49 (inactive); in [17] it was 0.0814 (inactive); in assay [18], 0.264; in [19], -1.16 (inactive); in [20], -0.282 (inactive).
With `COC(=O)C1=CC(c2ccc(CO)cc2)=CC(c2cccs2)N(C)C=C1C(=O)OC` (stereo not given), the composite z-score is 0.84 in assay [1]; -0.246 in assay [3]; 0.295 in [7]; -0.0471 in assay [8]; 0.503 in the assay with Torsin-1A (Homo sapiens) [9]; 0.634 with Torsin-1A (Homo sapiens) [10]. Moreover, the composite z-score came to 0.335 in assay [11] and 0.571 in assay [13]. Also, the z-score in [2] was -0.822 (inactive); in assay [4] it was -3.59 (inactive); in assay [5], -0.348 (inactive); in assay [6] it was -0.534 (inactive); in assay [12] it was 2.46 (inactive); in assay [14], 6.76 (inactive). Further, the z-score is 0.0213 (inactive) in [15]; -0.64 (inactive) in assay [16]; -1.49 (inactive) in assay [17]; 1.67 in assay [18]; -1.48 (inactive) in assay [19]; -2.33 (inactive) in assay [20].
For `COCCCNC(=O)[C@@]1(CCS(=O)(=O)c2ccccc2)N=C(c2ccc(OCCCO)cc2)O[C@H]1c1ccccc1CN=[N+]=[N-]`, the composite z-score was 1.24 in [1]; 0.671 in [3]; 1.41 in assay [7]; 0.358 in assay [8]; -0.183 with Torsin-1A (Homo sapiens) [9]; 0.186 with Torsin-1A (Homo sapiens) [10]. The composite z-score in [11] worked out at 0.744; in assay [13] it was 1.03. Further, the z-score in [2] was -0.888 (inactive); in assay [4] it was -5.36 (inactive); in assay [5] it was 2.57 (inactive); in assay [6], -1.7 (inactive); in assay [12], 2.33 (inactive); in assay [14] it was 23.5 (active). The z-score in [15] is 4.65 (inactive); in assay [16], 2.25 (inactive); in assay [17], 0.425 (inactive); in assay [18] it was 3.83; in [19], 0.439 (inactive); in assay [20], -0.383 (inactive).
Turning to `COCCOC(=O)N1C(=O)[C@@]2(c3cc(C#CC4(O)CCCCCC4)ccc31)[C@H](c1ccccc1OCCO)N1[C@H](c3ccccc3)[C@H](c3ccccc3)OC(=O)[C@H]1[C@@H]2C(=O)Nc1nc2ccccc2s1`, the composite z-score in [1] was 1.14; in assay [3], 0.478; in [7], 0.16; in assay [8], -0.0468; with Torsin-1A (Homo sapiens) [9] it was 1.2; with Torsin-1A (Homo sapiens) [10], 0.663. The composite z-score in assay [11] is 1.52; in assay [13], -0.105. Besides, the z-score was -2.53 (inactive) in assay [2]; -4.73 (inactive) in assay [4]; 0.802 (inactive) in assay [5]; -1.05 (inactive) in assay [6]; 2.49 (inactive) in [12]; 3.33 (inactive) in assay [14]. The z-score is 0.299 (inactive) in assay [15]; 0.851 (inactive) in assay [16]; -0.515 (inactive) in [17]; 1.02 in assay [18]; 1.27 (inactive) in assay [19]; -0.694 (inactive) in assay [20].
Regarding `COc1ccc([Si](C)(C)[C@H]2[C@H](CCO)O[C@@]3(C(=O)N(Cc4ccc(N5C(=O)c6cccc7cccc5c67)cc4)c4ccccc43)[C@@H]2C)cc1`, the composite z-score in assay [1] is 0.796; in assay [3], -0.158; in assay [7], 0.338; in assay [8], -0.101; with Torsin-1A (Homo sapiens) [9] it was -0.294; with Torsin-1A (Homo sapiens) [10], -0.124. The composite z-score in [11] was -0.0681; in assay [13], -0.147. Further, the z-score in assay [2] is -0.558 (inactive); in assay [4], -6.16 (inactive); in [5], 0.399 (inactive); in [6] it was -1.05 (inactive); in [12] it was 1.19 (inactive); in assay [14], 3.64 (inactive). In addition, the z-score in assay [15] was 2.29 (inactive); in assay [16], -0.273 (inactive); in [17], 1.23 (inactive); in assay [18], 1.63; in assay [19], 0.469 (inactive); in assay [20], 0.821 (inactive).
Regarding `CC(C)C(CO)N1C(=O)[C@@H]2[C@H]3C(=O)OCC=C[C@H]3OC23C=CCN(Cc2ccccc2)C(=O)[C@@H]13` (stereo not given in full), the composite z-score in assay [1] is -1.06; in assay [3] it was -0.353; in assay [7] it was -1.32; in assay [8], -0.195; with Torsin-1A (Homo sapiens) [9], -0.411; in the assay with Torsin-1A (Homo sapiens) [10], -1.02. For the same molecule, the composite z-score in [11] was 0.565; in assay [13], -0.268. The z-score is -0.511 (inactive) in assay [2]; -0.524 (inactive) in assay [4]; 0.325 (inactive) in assay [5]; 0.559 (inactive) in [6]; 1.64 (inactive) in [12]; 0.379 (inactive) in assay [14]. The z-score is -0.0407 (inactive) in [15]; 1.32 (inactive) in assay [16]; -0.16 (inactive) in assay [17]; -0.257 in assay [18]; 1.5 (inactive) in [19]; 0.118 (inactive) in assay [20].
